“And” between values parts separate entries of the source, which are not always exact repeats. Identical values can stand only once. Inconclusive results are not listed. Unmarked numbers belong to inactive results. The source made the active and inactive calls. The call rests on the fitted dose curve; in most records, active means well fitted curve in the direction sought with a large enough effect; inconclusive means small, poorly fitted or top-dose-only effect, or another doubt; inactive means no such curve, though single readings can be large; an effect the other way counts as inactive or inconclusive.

One experiment relates to C33A. Kind of experiment: Primary qHTS to identify gynecologic anti-cancer compounds using libraries of approved drugs and bioactive compounds (AID 1345084). Further: nearly all actives have a fitted effect of over 55% in size. The conditions noted are these: Gynecologic cancer cell panel viability, ATPlite luminescence, 48 h; series mostly up to 57.5 µM. The essentials:
(§1)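 ATP-based viability (ATPlite), 1,000 cells/well, 16 h pre-incubation, 48 h compound at 37 C, 5% CO2, 15 min RT before read.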
Background: In qHTS, concentration-response curves come from the screen itself.

The next experiment has as its system CAOV3. The description is as above. The conditions noted are these: Gynecologic cancer cell panel viability, ATPlite luminescence, 48 h; series mostly up to 57.5 µM. Put shortly:
as §1
(In general: Cellular ATP, detected with luciferase, serves as a proxy for viable cell number.)

The test system of the next experiment is CASKI. Described as above. The settings on record: Gynecologic cancer cell panel viability, ATPlite luminescence, 48 h; series mostly up to 57.5 µM. The essentials: as §1
The test system of a further experiment is Es-2. The description is as above. The settings on record: Gynecologic cancer cell panel viability, ATPlite luminescence, 48 h; series mostly up to 57.5 µM. The essentials: as §1
A further experiment relates to HeLa. Described as above. The conditions noted are these: Gynecologic cancer cell panel viability, ATPlite luminescence, 48 h; series mostly up to 57.5 µM. Put shortly:
as §1

In the next experiment the test system is Hek293T. The experiment is described as above. The conditions noted are these: Gynecologic cancer cell panel viability, ATPlite luminescence, 48 h, control line for the selectivity index; series mostly up to 57.5 µM. Put shortly: as §1
The next experiment relates to JEG-3. The experiment is described as above. The conditions noted are these: Gynecologic cancer cell panel viability, ATPlite luminescence, 48 h; series mostly up to 57.5 µM. Put shortly: as §1
The next experiment deals with OV90. The experiment is described as above. The conditions noted are these: Gynecologic cancer cell panel viability, ATPlite luminescence, 48 h; series mostly up to 57.5 µM. Put shortly:
as §1

The next experiment concerns PA-1. The description is as above. The conditions noted are these: Gynecologic cancer cell panel viability, ATPlite luminescence, 48 h; series mostly up to 57.5 µM. Put shortly: as §1
A further experiment has as its system WaGa. Kind of experiment: qHTS assay to identify novel small-molecules to repurpose for Merkel cell carcinoma treatment (AID 1296009). Further: nearly all actives have a fitted effect of over 60% in size. The conditions noted are these: MCC and control cell lines, CellTiter-Glo viability, 72 h; series mostly up to 46 µM. The essentials:
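72 hr, 37 degree celsius; NPC 8-pt / MIPE 11-pt dose response; compound pinned in DMSO; CellTiter-Glo, 10 min RT, luminescence; normalized to no-cell and DMSO controls.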
Potency means the concentration at half of the fitted maximal effect.

In the case of `CC(O)C1C(=O)N2C(C(=O)O)=C(SC3CNC(C(=O)N(C)C)C3)C(C)C12` (centres undefined), the Potency entry in the experiment on C33A, in the experiment with CAOV3, with CASKI, in the experiment on Es-2, in the experiment with HeLa and in the experiment with Hek293T was “inactive” in each case. Also, the Potency entry in the experiment with JEG-3, in the experiment with OV90 and in the experiment on PA-1 was “inactive” throughout.
Take `CNc1nccc(-c2cccnc2Oc2cc(C(=O)Nc3cccc(C(F)(F)F)c3)ccc2C)n1`: the Potency result in the experiment with WaGa, with C33A, in the experiment with Hek293T and with JEG-3 was “inactive” throughout.
For `CNC(=O)c1nn(C)c2c1C(C)(C)Cc1cnc(Nc3ccc(N4CCN(C)CC4)cc3)nc1-2`, the Potency was 5.9 µM (active) with WaGa; 0.631 µM (active) with C33A; 15.8 µM (active) with CASKI; 2.82 µM (active) in the experiment with HeLa; 7.94 µM (active) in the experiment with Hek293T; 11.2 µM (active) in the experiment on JEG-3. Also, the Potency with PA-1 was 2.24 µM (active).
For the molecule `C[C@@H](Oc1cc(-c2cnn(C3CCNCC3)c2)cnc1N)c1c(Cl)ccc(F)c1Cl`, the Potency was 23.5 µM (active) in the experiment with WaGa; 20 µM (active) with C33A; 14.1 µM (active) in the experiment on CASKI; 3.55 µM (active) and 14.1 µM (active) in the experiment with HeLa; 25.1 µM (active) with Hek293T; 28.2 µM (active) with JEG-3. Further, the Potency with OV90 is 25.1 µM (active); with PA-1 it was 14.1 µM (active).
As for `COCCOc1ccc2c(c1)ncn2-c1ccc2cccc(N3CCC(N)CC3)c2n1`, the Potency in the experiment with WaGa is 20.9 µM (active); in the experiment with Es-2, 28.2 µM (active); in the experiment with JEG-3, 17.8 µM (active); in the experiment with PA-1, 7.94 µM (active).
On to `O=C(O)Cn1nnc(-c2cc(N3CCC(Oc4cc(F)ccc4Br)CC3)no2)n1`, for which the Potency result in the experiment with WaGa, with C33A, in the experiment with CASKI, in the experiment on HeLa, with Hek293T and in the experiment with JEG-3 was “inactive” throughout. In addition, the Potency result in the experiment with OV90 and in the experiment with PA-1 was “inactive” in each case.
On to `O=C(CCCCCCNC(=O)c1cnc(N(c2ccccc2)c2ccccc2)nc1)NO`, for which the Potency was 2.96 µM (active) in the experiment with WaGa; 11.2 µM (active) in the experiment with HeLa; 15.8 µM (active) in the experiment on JEG-3; 8.91 µM (active) with OV90; 3.16 µM (active) with PA-1.
Turning to `O=C(CCCCCCC(=O)Nc1ccc([C@H]2O[C@@H](CSc3nc(-c4ccccc4)c(-c4ccccc4)o3)C[C@@H](c3ccc(CO)cc3)O2)cc1)NO`, the Potency in the experiment with WaGa was 7.43 µM (active). Moreover, the Potency entry in the experiment with CASKI, with Es-2, in the experiment with HeLa and in the experiment on Hek293T was “inactive” in each case.
With `CNC(=O)c1cc(Oc2ccc(NC(=O)Nc3cc(C(C)(C)C)nn3-c3ccc4ncccc4c3)c(F)c2)ccn1`, the Potency entry in the experiment with WaGa and in the experiment with CAOV3 was “inactive” each time. Also, the Potency in the experiment with PA-1 was 20 µM (active).
On to `Cc1ccc(C(=O)Nc2cccc(C(F)(F)F)c2)cc1-c1ccc2nc(NCCN3CCOCC3)ncc2c1`, for which the Potency result with WaGa and in the experiment with Hek293T was “inactive” throughout. In addition, the Potency in the experiment on CAOV3 is 22.4 µM (active); in the experiment on CASKI, 14.1 µM (active); in the experiment on Es-2, 11.2 µM (active); in the experiment with HeLa, 11.2 µM (active); with OV90 it was 6.31 µM (active); with PA-1, 12.6 µM (active).
In the case of `C[C@]1(CO)CN(c2cc(C(=O)Nc3ccc4c(c3)-c3c(c(C(N)=O)nn3-c3ccc(F)cc3)CC4)c(Cl)cn2)C[C@@]1(C)CO`, the results for the Potency with WaGa and in the experiment with PA-1 were 18.7 µM (active) and 11.2 µM (active), respectively. For the same molecule, the Potency result in the experiment with CAOV3, in the experiment with HeLa, in the experiment with Hek293T, in the experiment with JEG-3 and with OV90 was “inactive” in each case.
Consider `Cn1cc(-c2[nH]c3cc(NC(=O)[C@H](N)C4CCCCC4)cc4c3c2C=NNC4=O)cn1`, for which, in the experiment with WaGa, the Potency is 2.64 µM (active). The Potency entry in the experiment on CASKI and in the experiment with JEG-3 was “inactive” throughout.
As for `COc1cc2c(Oc3ccc4[nH]c(C)cc4c3F)ncnc2cc1OCCCN1CCCC1`, the Potency result in the experiment on WaGa, with Es-2, in the experiment with HeLa, in the experiment with Hek293T and with PA-1 was “inactive” in each case.
`NCC(=O)Nc1ccc(-n2nc(C(F)(F)F)cc2-c2ccc3c(ccc4ccccc43)c2)cc1`: the Potency result in the experiment with C33A, with CAOV3, in the experiment with CASKI, in the experiment on Es-2 and with OV90 was “inactive” throughout.
As for `COc1cc2c(cc1-c1c(C)noc1C)ncc1[nH]c(=O)n([C@H](C)c3ccccn3)c12`, the Potency with WaGa was 5.9 µM (active); in the experiment on CASKI, 3.98 µM (active); in the experiment on JEG-3 it was 12.6 µM (active). Also, the Potency result in the experiment with C33A, with Hek293T and in the experiment with PA-1 was “inactive” each time.
On to `Nc1nc(NCCNc2ncc(-n3ccnc3)c(-c3ccc(Cl)cc3Cl)n2)ccc1[N+](=O)[O-]`, for which the Potency result in the experiment with WaGa, in the experiment on CAOV3, in the experiment on CASKI, in the experiment on Es-2, in the experiment on Hek293T and in the experiment on OV90 was “inactive” in each case. Besides, the Potency result with PA-1 was “inactive”.
Take `Cc1c(NC(=O)OC[C@@H]2COCCN2)cn2ncnc(Nc3ccc4c(cnn4Cc4cccc(F)c4)c3)c12`: the Potency result in the experiment with WaGa, with C33A, in the experiment with Es-2, in the experiment with HeLa, with Hek293T and in the experiment with JEG-3 was “inactive” each time.
As for `CN1CCC(CNc2ccc3ncc(-c4cccc(OC(F)(F)F)c4)n3n2)CC1`, the Potency entry in the experiment with WaGa, with C33A, with Es-2, in the experiment on HeLa, in the experiment with Hek293T and in the experiment with JEG-3 was “inactive” throughout. Also, the Potency result in the experiment on OV90 and in the experiment with PA-1 was “inactive” in each case.
For the molecule `COc1cc(C(=O)N2CCC(N3CCN(C)CC3)CC2)ccc1Nc1ncc2c(n1)N(C)c1ccccc1C(=O)N2C`, the Potency with WaGa is 16.6 µM (active). Also, the Potency result with C33A, in the experiment on Es-2, with Hek293T, with JEG-3 and with OV90 was “inactive” in each case.
As to `c1ccc2c(CCNc3ccc(Nc4ccncc4)cc3)c[nH]c2c1`, the figures for the Potency in the experiment on WaGa and in the experiment with PA-1 were 7.43 µM (active) and 10 µM (active), respectively. In addition, the Potency entry with HeLa and in the experiment with JEG-3 was “inactive” in each case.
Take `CCc1c2c(nc3ccc(O)cc13)-c1cc3c(c(=O)n1C2)COC(=O)[C@]3(O)CC`: the Potency in the experiment with WaGa was 0.0047 µM (active); in the experiment on CAOV3 it was 0.251 µM (active); with CASKI, 0.126 µM (active); in the experiment with Hek293T, 0.891 µM (active); in the experiment on JEG-3, 8.91 µM (active); with OV90 it was 1.78 µM (active).
Turning to `CCN(CC)CCNC(=O)c1ccc2nc(-c3ccccc3)c(-c3ccc(CN4CCC(n5c(=O)[nH]c6ccccc65)CC4)cc3)nc2c1`, in the experiment with WaGa, the Potency is 7.43 µM (active). The Potency result in the experiment with CASKI, in the experiment with Es-2, with HeLa and in the experiment on PA-1 was “inactive” each time.

The record behind these values is PubChem BioAssay (NCATS).
